# Screens from PubChem.
# This is one part of a sample in which hits are shown more often than they occur.
# Cycloheximide cs: counter-screen for Shiga toxin inhibitors: cycloheximide protein synthesis inhibition; max response, %; cell reporter, cycloheximide protein synthesis inhibition counterscreen; 300,000 tested, 12% active; AID 2314; in the data active = max response mostly above about 13%, no sharp cut-off; inactive = mostly below about 14%; note: read at 38.3 µM for the half of the compounds with a filed dose; 0% is about no effect
# Tb PYK inh: inhibitors of Trypanosoma brucei pyruvate kinase; Q57TT1; TbPYK enzyme, Kinase-Glo Plus ATP luminescence, 45 min; Potency, µM (top dose mostly 76.8 µM), for the others: at the top dose activity, negative = inhibition, most hits filed as inhibitors; 410,000 tested, 0.12% active; AID 624173; note: potency is the fitted concentration of half-maximal effect; % is set by controls: 0 for no effect and ±100 for the full control effect; nearly all actives have a fitted effect of over 50% in size
#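 Readout: single end-point luminescence (Kinase-Glo Plus, 10 min). Reaction conditions were TbPYK/substrate plus 130 uM ADP, 45 min at RT, pH 7.2 TEA buffer. No-enzyme wells served as controls, and data were normalized before concentration-response fitting.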
# LmPK inh: inhibitors of Leishmania mexicana pyruvate kinase. Q27686. purified LmPK, Kinase-Glo ATP luminescence, 1 h. Potency, µM (titrated, usually from 57.5 µM), without a hit: top-dose activity change, negative = inhibition, usual class: inhibitors. 290,000 tested, 0.37% active; note: potency is the fitted concentration of half-maximal effect; % is set by controls: 0 for no effect and ±100 for the full control effect
#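 0.1 nM LmPK, 0.5 mM PEP, 0.1 mM ADP; 50 mM imidazole pH 7.2, 7 mM MgCl2, 50 mM KCl; 1 h RT. Kinase-Glo luminescence readout, normalized to no-enzyme (full inhibition) and uninhibited wells.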
# Shiga inhibitor: Shiga toxin inhibition | 290,000 tested, 9.2% active | Vero cells, Shiga toxin protein synthesis inhibition reporter | AID 2315 | inhibition, % at 38.7 µM; in the data active = inhibition mostly above about 28%, no sharp cut-off; inactive = mostly below about 43%; note: 0% is about no effect
# Giardia FBPA inh: blocks Giardia fructose-bisphosphate aldolase activity; 290,000 tested, 0.71% active; Potency, µM (top dose mostly 59.6 µM), for the others: at the top dose activity, negative = inhibition, actives largely listed as inhibitors; purified Giardia FBPA; A8B2U2; note: potency is the fitted concentration of half-maximal effect; % is set by controls: 0 for no effect and ±100 for the full control effect; nearly all actives have a fitted effect of over 55% in size
# Target sequence (A8B2U2 whole entry, looked up): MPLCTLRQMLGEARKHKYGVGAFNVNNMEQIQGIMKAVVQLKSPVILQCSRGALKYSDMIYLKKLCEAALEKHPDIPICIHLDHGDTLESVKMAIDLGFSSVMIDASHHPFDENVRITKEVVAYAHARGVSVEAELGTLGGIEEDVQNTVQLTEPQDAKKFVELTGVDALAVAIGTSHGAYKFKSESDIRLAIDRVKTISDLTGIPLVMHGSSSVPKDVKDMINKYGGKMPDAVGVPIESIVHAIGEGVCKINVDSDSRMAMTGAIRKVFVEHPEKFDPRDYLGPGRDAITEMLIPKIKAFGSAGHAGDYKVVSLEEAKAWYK
#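 40 nM FBPA preincubated 10 min at RT with compound (up to 57.5 uM final), then substrate plus GAPDH/TPI/NAD/arsenate coupling and diaphorase/resazurin added. Fluorescence read after 20 min at RT, 525/598 nm.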
# Sm TGR inh: S. mansoni TGR enzyme inhibition; Q962Y6; AID 485364; 360,000 tested, 3% active; Potency, µM (series often up to 114 µM), without a hit: at the top dose activity change, negative = inhibition, usual class: inhibitors; purified TGR, DTNB reduction, TNB absorbance 405 nm; note: potency is the fitted concentration of half-maximal effect; % is set by controls: 0 for no effect and ±100 for the full control effect; nearly all actives have a fitted effect of over 60% in size
#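 First, TGR (20 nM dispensed) and NADPH were mixed with compound. Second, a 15 min room-temperature incubation followed. Third, further NADPH and then DTNB were added to start the reaction. Finally, TNB absorbance was monitored kinetically.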
# An asterisk follows results filed as active; ? = inconclusive; nt = no result given. Unless noted, calls come from the whole dose curve; as a rule, active = well fitted curve in the direction sought with a large enough effect; inconclusive = small, poorly fitted or top-dose-only effect, or another doubt; inactive = no such curve, though single readings can be large; an effect the other way counts as inactive or inconclusive.
SMILES,Cycloheximide cs,Tb PYK inh,LmPK inh,Shiga inhibitor,Giardia FBPA inh,Sm TGR inh
O=C(CCCSc1ccc(Cl)cc1)Nc1ccccc1O,27*,7%,-8%,31,4%,-10%
CCC1=[N+](CC(=O)c2ccc(C)cc2)CCn2cccc21,24*,-6%,0%,48,-5%,nt
Cc1cc(OCC(=O)NC2CCCCC2)ccc1Cl,30*,-10%,4%,67*,1%,0%
CC(C)CNC(=O)c1cc(=O)[nH]c2ccc(S(=O)(=O)Nc3ccc(F)cc3)cc12,-3,1%,-5%,-10,0%,6%
Cc1ccc(C(=O)N/C(=C\c2cn(C)c3ccccc23)C(=O)NCCN2CCOCC2)cc1,1,-7%,6%,19,nt,-33%
CCOc1ccc(OCC)c(-c2c(=O)n(OCc3ccccc3Br)c3ccccc3[n+]2[O-])c1,8,-11%,2%,-2,4%,-1%
CS(=O)(=O)Nc1cccc(-c2ccc3ncnc(Nc4ccccc4)c3c2)c1,nt,nt,nt,nt,-6%,nt
O=C(O)c1ccc(Nc2nc(-c3ccccc3)nc3ccccc23)cc1,20*,?,6%,27,-17%,-12%
Cc1noc(C)c1C(=O)OCC(=O)c1cc(C)n(Cc2ccccc2Cl)c1C,45*,-2%,-9%,63*,-9%,0%
CC(C)NC(=O)N1CCN(S(=O)(=O)c2ccc3c(ccn3C)c2)CC1,nt,5%,nt,nt,nt,1%
COc1ccc(C(=O)CC(=O)C(=O)Nc2ccccc2)cc1,22,17%,-1%,36,-5%,-12%
COc1ccccc1C(=O)c1c(N)c(-c2nc(-c3ccccc3)cs2)c2ccccn12,nt,-8%,nt,nt,nt,-1%
c1cncc(-c2cncnc2NC2CCNCC2)c1,nt,nt,nt,nt,-3%,nt
Nc1cc(Cl)ccc1C(=O)OCC(=O)N1CCCCCC1,nt,-6%,nt,nt,nt,nt
CCn1cnc2cc(NC(=O)c3ccco3)ccc21,30*,-1%,-17%,20,0%,-2%
Cc1oc2c(c(=O)c1C)C(=O)CC(c1ccccc1)C2 (configuration not stated),6,-3%,1%,25,-6%,1%
O=C(c1ccc2c(=O)n(CCc3ccccc3)c(=O)[nH]c2c1)N1CCN(c2ccc(Cl)cc2)CC1,nt,5%,nt,nt,nt,-3%
O=C(NCc1ccc(F)cc1)Nc1ccc(Cl)cc1,36*,-1%,0%,59,-7%,nt
O=C(CC(c1ccccc1)c1ccccc1)Nc1ccc(Cl)cn1,2,-8%,2%,23,-2%,-14%
COc1cccc(-c2cccc(NC(=O)C3CCN(CCCn4cccn4)CC3)c2)c1,nt,2%,nt,nt,nt,nt
COc1ccc(N2CC(C(=O)N3CCN(c4ccccc4)CC3)CC2=O)cc1 (configuration not stated),2,-5%,3%,-4,nt,0%
CN1CCN(C(=O)c2cc(COc3ccccc3)on2)[C@@H](c2ccccc2)C1,55*,-18%,3%,117*,6%,-1%
CC1CCc2cc(F)ccc2N1C(=O)CCl (configuration not stated),19,-15%,6%,-10,-7%,5.6µM*
O=C(O)CCc1ccc(-c2cccs2)n1CCc1ccccc1,16,-1%,5%,28,3%,10µM*
Cc1onc(-c2ccccc2)c1-c1ccc(S(N)(=O)=O)cc1,38*,2%,7%,69*,12%,1%
CC(=O)Nc1ccc(C(=O)OCC(=O)c2ccc(C)c([N+](=O)[O-])c2)cc1,-4,-13%,4%,-17,1%,3%
